# Experimental data taken from paper PMC5540273 (PLoS ONE, 2017).
# Assays:
# Settings in all cases: concentration: 1 μM, replicates: in singlicate; n = 1
# MYO3B = tested on: MYO3B
# NDR1 = tested on: T1, NDR1
# T1 construct: gene STK38
# NDR2 = tested on: NDR2
# NEK10 = tested on: NEK10
# NEK11 = tested on: NEK11
# NEK1 = tested on: NEK1
# NEK2 = tested on: NEK2
# NEK3 = tested on: NEK3
# NEK4 = tested on: NEK4
# NEK5 = tested on: NEK5
# NEK6 = tested on: NEK6
# NEK7 = tested on: NEK7
# NEK9 = tested on: NEK9
# NIK = tested on: T2, NIK
# T2 construct: gene MAP3K14
# NIM1 = tested on: T3, NIM1
# T3 construct: gene MGC42105
# NLK = tested on: NLK
# OSR1 = tested on: T4, OSR1
# T4 construct: gene OXSR1
# PAK1 = tested on: PAK1
# PAK2 = tested on: PAK2
# PAK3 = tested on: PAK3
# 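Further: KINOMEscan kinase panel screen.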
Structure (SMILES),%Inh (MYO3B),%Inh (NDR1),%Inh (NDR2),%Inh (NEK10),%Inh (NEK11),%Inh (NEK1),%Inh (NEK2),%Inh (NEK3),%Inh (NEK4),%Inh (NEK5),%Inh (NEK6),%Inh (NEK7),%Inh (NEK9),%Inh (NIK),%Inh (NIM1),%Inh (NLK),%Inh (OSR1),%Inh (PAK1),%Inh (PAK2),%Inh (PAK3)
Cc1c(Cn2c(C)nn3c(=O)cc(N4CCOC(C)C4)nc23)cccc1C(F)(F)F (stereo not drawn) [GSK2344444],0%,0%,0%,2%,0%,0%,3%,0%,22%,0%,0%,1%,14%,12%,3%,0%,23%,0%,0%,20%
Cl.Nc1ncnc2occ(-c3ccc(NC(=O)Nc4cc(C(F)(F)F)ccc4F)cc3)c12 [SB-707548],57%,29%,40%,1%,0%,40%,37%,1%,5%,30%,0%,0%,76%,36%,28%,26%,3%,24%,30%,15%
Fc1ccc(-c2ncn(CCCN3CCOCC3)c2-c2cccnc2)cc1 [SB-211743],17%,33%,10%,14%,0%,0%,0%,15%,0%,0%,0%,0%,0%,41%,0%,3%,0%,15%,23%,0%
c1ccc(-c2cc(-c3c[nH]nc3-c3ccccn3)ccn2)cc1 [GW576604],0%,17%,23%,19%,3%,0%,0%,2%,0%,0%,0%,0%,17%,24%,20%,44%,0%,16%,13%,16%
O=C(c1ccc(-c2cc(-c3c[nH]nc3-c3ccccn3)ccn2)cc1)N1CCOCC1 [GW812171],0%,44%,0%,18%,0%,0%,0%,25%,0%,0%,2%,0%,0%,32%,0%,0%,0%,7%,0%,0%
O=c1cc(N2CCOCC2)nc2n(Cc3cccc4ccccc34)ccn12 [GSK2333389],0%,0%,0%,0%,0%,0%,6%,0%,6%,0%,0%,13%,14%,0%,8%,0%,5%,13%,3%,10%
CC(C)(C)n1cnc2c(N)ncnc21 [SKF-97359],5%,0%,0%,12%,14%,0%,0%,42%,0%,0%,0%,0%,0%,33%,17%,2%,0%,0%,0%,0%
Nc1nc(-c2ccc3c(N)n[nH]c3c2)cc(N2CCCC2)n1 [GSK2227430],7%,14%,0%,0%,0%,12%,0%,5%,0%,0%,0%,0%,6%,0%,0%,0%,7%,13%,12%,0%
CCc1ccnc(/C=C/c2n[nH]c3cc(Sc4ccccc4C(=O)NC)ccc23)c1,0%,7%,0%,4%,0%,0%,0%,1%,0%,0%,0%,0%,0%,0%,0%,0%,0%,0%,0%,0%
COc1ccc(CNC(=O)NC2CCN(c3ccnc(Nc4ccc(OC)cc4)n3)C2)cc1 (stereo not drawn) [GSK1379727],0%,0%,42%,15%,11%,0%,0%,8%,12%,13%,0%,0%,6%,17%,33%,24%,0%,0%,0%,0%
O=c1cc(N2CCOCC2)nc2n(Cc3cccc(C(F)(F)F)c3)ccn12 [GSK2297543],0%,16%,7%,0%,0%,0%,0%,0%,0%,0%,0%,0%,18%,25%,14%,32%,5%,6%,14%,14%
[2H]C([2H])(c1cccc(C(F)(F)F)c1C)n1ccn2c(=O)nc(N3CCOCC3)cc12 [GSK2336394],0%,0%,0%,7%,0%,0%,0%,1%,27%,4%,0%,0%,53%,0%,13%,0%,9%,0%,12%,13%
Cc1nnc(-c2ccc3ncc(-c4ccc(S(C)=O)cc4)n3c2)o1 (stereo not drawn),0%,0%,0%,0%,0%,0%,12%,36%,0%,0%,12%,0%,0%,0%,0%,0%,9%,17%,3%,0%
O=c1cc(N2CCOCC2)nc2n(Cc3cccc(F)c3)ccn12 [GSK2297430],0%,0%,0%,24%,0%,0%,0%,0%,0%,0%,0%,0%,7%,7%,0%,0%,1%,18%,9%,79%
C[C@@H](Oc1cc(-n2cnc3ccc(NC(=O)NC(C)(C)C)cc32)sc1C(N)=O)c1ccccc1Cl [GSK346294],0%,17%,17%,0%,0%,0%,5%,5%,0%,26%,0%,4%,16%,21%,19%,19%,18%,15%,14%,15%
CC(=O)Nc1ccc(COc2ccc(Nc3ccnc4cc(-c5ccccn5)ccc34)cc2)cc1.Cl [GW440148],2%,20%,37%,3%,0%,0%,8%,6%,0%,10%,0%,0%,20%,0%,23%,0%,0%,15%,0%,22%
O=C1NC(=O)C(N2CCc3ccccc32)=C1c1cccc(Cl)c1 [SB-408010],21%,6%,7%,43%,0%,3%,12%,14%,0%,0%,9%,0%,0%,0%,0%,12%,0%,9%,44%,0%
Cc1nnc(-c2ccc(C)c(-c3ccc(C(=O)Nc4ccc(NS(C)(=O)=O)cc4)cc3)c2)o1 [GW702865],0%,20%,18%,6%,33%,0%,0%,0%,0%,8%,0%,0%,7%,16%,19%,0%,0%,10%,0%,0%
COCCNC(=O)c1ccc(-c2cc(C(=O)NC3CC3)cc(F)c2C)cc1 [GW868318],24%,33%,21%,3%,27%,0%,0%,26%,14%,8%,22%,0%,0%,48%,59%,11%,30%,20%,49%,27%
COc1cc2c(cc1OC[C@@H](O)CO)ncc1c3ccc(C#N)cc3[nH]c21,0%,62%,15%,18%,0%,0%,23%,37%,0%,0%,0%,0%,0%,60%,30%,0%,0%,0%,0%,0%
Cn1ccc2ncnc(Oc3ccc(NC(=O)Nc4ccncc4)c(Cl)c3)c21,13%,0%,17%,14%,0%,0%,0%,24%,0%,3%,0%,0%,0%,0%,0%,0%,0%,16%,2%,0%
